Measurements reported in PubChem BioAssay (NCATS).
Results filed as inconclusive are left out. Entries that show only a call come without a potency. Active and inactive are the calls of the source. Calls come from the whole dose curve; as a rule, active = well fitted inhibition curve with a large enough effect; inconclusive = small, poorly fitted or top-dose-only effect; inactive = no such curve, though single readings can be large or run the other way.

Tested on: Zika virus NS2B-NS3 protease (linked construct)
Assay: Primary screen NINDS Rhodamine qHTS for Zika virus inhibitors (AID 1347160); note: nearly all actives have a fitted effect of over 55% in size
Settings: purified NS2B-NS3 protease, Rhodamine110 substrate fluorescence; series mostly up to 57.1 µM
Outline: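 Aprotinin served as in-plate control. Conditions: 25 nM linked NS2B-NS3, pH 8.0 Tris buffer, titrated compounds, 15 min preincubation and 15 min reaction with 1.5 microM Rhod110 substrate at room temperature.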

| SMILES | Potency |
| --- | --- |
| COC(=O)/C=C/C=C/C(=O)OC1C=C2COC(=O)C2(O)C2(C)CCCC(C)(C)C12 (stereo unspecified) | inactive |
| CCOC(=O)CCNc1cc(N2CCc3ccccc3CC2)nc(-c2cccnc2)n1 | inactive |
| CCCCOc1ccc(S(=O)(=O)n2c(C)nc3ccccc32)cc1 | inactive |
| COc1ccc(CN2CCN(CCCSc3cc(C(C)(C)C)c(O)c(C(C)(C)C)c3)CC2)c(OC)c1OC | inactive |
| CC(=O)OC[C@]12[C@H](OC(C)=O)C(=O)[C@@H]3[C@@H](O)[C@@]14O[C@@]3(C)COC(=O)c1cccnc1[C@@H](C)[C@H](C)C(=O)O[C@@H]([C@H](O)[C@@H]2OC(C)=O)[C@]4(C)O | inactive |
| Cc1cnn(-c2ccccc2)c1NC(=O)COCc1ccccc1 | inactive |
